This is part of a sample that, as a whole, favours compounds with a hit. Of some 79,000 tested, about 15% had one in any assay. Activity calls are given as the source filed them. Rule as the data show it: active = growth inhibition above about 70%; inactive = the rest.
Assay: NCI Yeast Anticancer Drug Screen. Data for the mec2-1 strain (AID 157)
Details: S. cerevisiae mec2-1 strain, hits give high values
Protocol: Growth inhibition of yeast strains with defined genetic alterations is measured as a screen for potential anti-cancer activity. Selected strains with alterations in DNA damage repair or cell cycle control were exposed to compounds and growth inhibition was measured relative to vehicle treated controls. The strain used in this assay is mec2-1

[1] = at 5.0 µM (retest, dose inferred, filed as 0.5)
[2] = at 50.0 µM (retest, dose inferred, filed as 5.0)

Structure (SMILES) | growth inhibition (at 1.2 µM) | growth inhibition (at 3.7 µM) | growth inhibition [1] | growth inhibition (at 11.0 µM) | growth inhibition (at 33.0 µM) | growth inhibition [2] | growth inhibition (at 50.0 µM) | growth inhibition (at 100.0 µM)
CC(C)N(CCCNc1c2ccccc2nc2cccc([N+](=O)[O-])c12)C(C)C | 12% (inactive) | 76% (active) | 88% (active) | 97% (active) | 98% (active) | 99% (active) | 94.5% (active) | 99% (active)
CCCNC(=O)OCc1c(COC(=O)NCCC)c(-c2ccc(Cl)c(Cl)c2)n2c1CCC2 | -47% (inactive) | -40% (inactive) | 11% (inactive) | -31% (inactive) | -12% (inactive) | 25% (inactive) | 41.1% (inactive) | 28% (inactive)
COC(=O)C(Cc1c[nH]c2ccccc12)N1CN(C)c2ccccc2C1=O (stereo not given) | 5% (inactive) | -1% (inactive) | -17% (inactive) | -2% (inactive) | 5% (inactive) | 11% (inactive) | 50.5% (inactive) | 99% (active)
O=Cc1ccccc1C=O | -17% (inactive) | -22% (inactive) | -8% (inactive) | -12% (inactive) | 32% (inactive) | 32% (inactive) | 80.5% (active) | 90% (active)
ClCCCOc1c(Cl)cc(Cl)cc1Cl | -2% (inactive) | -2% (inactive) | -27% (inactive) | -2% (inactive) | -1% (inactive) | -12% (inactive) | 8.65% (inactive) | 1% (inactive)

Source: PubChem BioAssay (NCI)
